# PAD4 FP inh – inhibitors of human PAD4; Q9UM07; recombinant PAD4, RCA probe fluorescence polarization; inhibition, % at 6.36 µM; 330,000 tested, 0.41% active; AID 485272;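 active = percent inhibition above a cutoff equal to the mean of all tested compounds plus 3 SD, cut at about 15% in these data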
# LYPLA2 counter – LYPLA2 (human) inhibition in PME1 counter-screen | O95372 | recombinant LYPLA2, FP-Rh probe fluorescence polarization | inhibition, % at 5.9 µM | 320,000 tested, 0.38% active | AID 2177;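 active = inhibition above the screen-wide mean plus 3 SD, limit set per campaign, cut at about 26% in these data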
# Target sequence (O95372 whole entry, looked up): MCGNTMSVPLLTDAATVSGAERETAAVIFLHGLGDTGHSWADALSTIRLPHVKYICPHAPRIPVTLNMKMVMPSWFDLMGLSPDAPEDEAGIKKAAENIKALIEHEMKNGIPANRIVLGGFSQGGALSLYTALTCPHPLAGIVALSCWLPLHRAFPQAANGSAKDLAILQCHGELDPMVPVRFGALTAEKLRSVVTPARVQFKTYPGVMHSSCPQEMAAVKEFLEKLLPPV
# GSTO1 counter – blocks human GSTO1 in RBBP9 counter-screen; P78417; recombinant GSTO1, activity-based probe fluorescence polarization; inhibition, % at 5.96 µM; 300,000 tested, 1.1% active; AID 1974;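 active = inhibition above the campaign mean inhibition plus 3 SD, cut at about 35% in these data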
# Target sequence (P78417 whole entry, looked up): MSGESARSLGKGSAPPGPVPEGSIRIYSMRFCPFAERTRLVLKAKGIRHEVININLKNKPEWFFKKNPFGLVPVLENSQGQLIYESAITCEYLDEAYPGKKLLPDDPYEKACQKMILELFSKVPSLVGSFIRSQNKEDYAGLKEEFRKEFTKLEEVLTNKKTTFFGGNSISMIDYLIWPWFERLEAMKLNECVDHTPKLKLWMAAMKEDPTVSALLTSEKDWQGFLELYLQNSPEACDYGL
# LYPLA1 counter – blocks human lysophospholipase 1, a PME1 counter-screen. O75608. recombinant LYPLA1, FP-Rh probe fluorescence polarization. inhibition, % at 5.9 µM. 320,000 tested, 0.16% active. AID 2174;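 active = inhibition above the mean of all tested compounds plus 3 SD, set per campaign, cut at about 14% in these data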;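 also: inhibitors block serine hydrolase probe labeling of LYPLA1 so polarization falls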
# PME-1 inh – blocks human protein phosphatase methylesterase 1 | Q9Y570 | recombinant PME-1, FP-Rh probe fluorescence polarization | inhibition, % at 5.9 µM | 320,000 tested, 0.53% active | AID 2130;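 active = inhibition above the campaign mean of all compounds plus 3 SD, cut at about 26% in these data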;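 also: competitive labeling of PME-1 active site by serine hydrolase directed probe; inhibitors block probe labeling so polarization falls and inhibition rises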
# Fam108B counter – Fam108B inhibition, counter-screen for RBBP9 inhibitors | recombinant Fam108B, FP-Rh probe fluorescence polarization | inhibition, % at 9.51 µM | 300,000 tested, 0.33% active;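 active = inhibition above the screen mean inhibition plus 3 SD, computed separately per campaign, cut at about 18% in these data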;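 also: inhibitors lower polarization as less probe binds the enzyme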
# Hits are given with their value; i = inactive; nt = no result given; ! = a repeat was not active. Hits are enriched below; roughly 1.7% of the tested compounds scored in any of these assays.
SMILES,PAD4 FP inh,LYPLA2 counter,GSTO1 counter,LYPLA1 counter,PME-1 inh,Fam108B counter
O=C(O)c1cccc(-n2c(/C=C/c3ccc([N+](=O)[O-])cc3)nc3ccccc3c2=O)c1,i,i,i,i,30.2,i
COC(=O)c1c(C)oc2ccc(N(C(C)=O)S(=O)(=O)c3ccccc3)cc12,i,i,i,i,i,i
Cn1cc(C(=O)N/N=C/c2ccc([N+](=O)[O-])cc2)c2ccccc21,i,i,i,i,i,i
CC(C)Oc1cccc(-c2cc(C(=O)NC(=S)N(C)c3ccccc3C(=O)O)c3ccccc3n2)c1,i,i,i,i,i,i
COc1ccccc1NS(=O)(=O)c1cccc(-n2c(O)c(C=Nc3ccccc3C(=O)O)c3ccccc3c2=O)c1,i,i,i,i,81.8,i
O=C(CN(c1ccccc1)S(=O)(=O)c1ccccc1[N+](=O)[O-])NN=C1CCCCCCC1,i,i,i,i,i,i
Cc1nc2ccccc2n1/N=C/c1ccc([N+](=O)[O-])s1,i,i,46.6,i,i,i
CC(C)(C)c1nn(-c2ccccc2)c2[nH]c(=O)c(CNc3ccc4c(c3)OCCO4)cc12,i,i,i,i,i,i
Cc1cc(C)c(S(=O)(=O)Nc2ncccc2C)c(C)c1,i,i,i,i,i,i
O=S1(=O)Nc2c(ccc3cccnc23)-c2ccccc21,i,i,55,i,i,i
Cc1ccc(S(=O)(=O)N2CCN(C(=O)Cn3c(=O)cnc4ccccc43)CC2)cc1,i,i,nt,i,37,nt
O=C(COC(=O)c1n[nH]c(=O)c2ccccc12)NC1CCCCC1,i,i,nt,i,i,nt
CC(CC(=O)O)Nc1ccccc1O (centres undefined),i,i,48,i,i,i
O=C(NCC1CCCO1)c1ccc(Br)c(S(=O)(=O)N2CCOCC2)c1 (centres undefined),i,i,nt,i,i,nt
CC(=O)c1ccc(N=Nc2ccc(N)cc2)cc1,i,i,i,i,i,i
CC(NC(=O)Cn1ncc(Cl)c(Cl)c1=O)C12CC3CC(CC(C3)C1)C2 (centres undefined),i,i,37,i,i,i
Cc1nn(-c2ccccc2)c2c1C(c1ccc(F)cc1F)C(C#N)=C(N)O2 (centres undefined),i,i,i,i,i,i
O=C1CSC(=S)N1/N=C/c1ccc(O)c(O)c1O,i,i,67,i,i,i
CCOC(=O)c1ccccc1NC(=O)CN1C(=O)NC(C)(CCc2ccccc2)C1=O (centres undefined),i,i,i,i,i,i
CCCN(CCC)CCCNC(=O)c1cn(CC)c2ccc(S(=O)(=O)N(C)C3CCCCC3)cc2c1=O,i,i,i,i,49.1,i
N#C/C(=C(\O)c1cc(Cl)sc1Cl)c1nc2ccccc2[nH]1,i,i,i,i,35,i
O=[N+]([O-])c1ccc(N=Nc2c(Cl)cc(O)cc2Cl)cc1,15.7,i,56.5,i,i,i
Cc1cccc(C)c1NC(=O)CNC(=O)c1ccc(N2CCCC2)c([N+](=O)[O-])c1,i,i,nt,i,i,nt
COc1ccc(C(=O)C2CCCN(C(=O)c3ccc4cc[nH]c4c3)C2)c(C)c1 (centres undefined),i,i,i,i,i,i
O=C(CSc1n[nH]c(-c2ccccc2Cl)n1)NC1CCCCC1,i,i,i,i,i,i
SMILES,PAD4 FP inh,LYPLA2 counter,GSTO1 counter,LYPLA1 counter,PME-1 inh,Fam108B counter
COc1ccc(NC(=O)NNC(=O)c2cc3ccccc3cc2O)cc1,i,i,i,i,i,i
O=C1NN(c2ccc(Cl)c(Cl)c2)C(=O)/C1=C/c1cccc(OC(=O)c2cccs2)c1,i,i,i,i,37.0,i
Nc1c(S(=O)(=O)c2cccs2)c2nc3ccccc3nc2n1/N=C/c1cccc(O)c1,i,i,i,i,i,i
O=c1cc(CSc2nc(NCc3ccccc3)c3ccccc3n2)nc2ccc(Cl)cn12,i,i,41.6,i,i,i
CCN(CC)c1ccc(S(=O)(=O)N2CCOCC2)cc1NC(=O)CN1CCN(Cc2ccccc2)CC1,i,i,i,i,59,i
Cc1cc2ccccn2c1C(=O)c1ccc([N+](=O)[O-])o1,i,i,86.4,i,i,i
O=C(Oc1ccc2ccccc2c1)c1ccco1,i,i,i,i,i,i
Cc1ccc(N=Nc2c(N)n(-c3ccccc3)[nH]c2=O)cc1,i,i,i,i,35,i
C/C(=N\NC(=O)c1ccc(Br)cc1)C1C(=O)c2ccccc2C1=O,i,i,i,18.2,i,i
CCOc1ccc(S(=O)(=O)N(C)CC(=O)NCc2ccco2)cc1,i,i,i,i,i,i
CCCCN(CCCC)CCNC(=O)c1cn(C)c2ccc(S(=O)(=O)N(C)C3CCCCC3)cc2c1=O,i,i,i,i,66.2,i
N#Cc1c(N)nc2c3c(sc(=N)c2c1N)NC(=O)CC3c1ccccc1 (centres undefined),i,i,i,i,29,i
Cc1ccc(NC(=O)COC(=O)c2cccc3c2C(=O)c2ccccc2C3=O)c(C)c1,i,i,i,i,85,i
O=C(O)/C(=C\c1ccc(Cl)c([N+](=O)[O-])c1)c1ccc(S(=O)(=O)N2CCCCC2)s1,i,i,62,i,i,i
COc1ccc(C)cc1NC(=O)NNC(=O)c1cc2ccccc2cc1O,i,i,i,i,26.5,i
CCOC(=O)c1cc(-c2cccs2)nc2onc(C)c12,i,i,i,i,i,i
O=C(NC1CC1)c1ccc2c(c1)S(=O)(=O)c1cc(Cl)ccc1C2=O,20,i,nt,i,i,nt
Cc1ccc(NC(=S)NNc2ccc(C(=O)O)cc2[N+](=O)[O-])cc1C,i,i,35.6,i,i,i
O=C(c1ccccc1O)N1CCOCC1,i,i,i,i,i,i
Cc1ccccc1-c1nnc(SCCOc2ccc3c(C)cc(=O)oc3c2)o1,i,i,36,i,i,i
Cc1ccc(CN2CCNC(=O)C2CC(=O)N2CCN(c3ncccn3)CC2)o1 (centres undefined),i,i,i,i,i,i
CCOC(=O)C1CCN(C(=O)c2ccc(N(C)S(=O)(=O)c3ccc(OC)cc3)cc2)CC1,i,i,i,i,i,i
CC(C)=NNc1nc2c(c(=O)[nH]c(=O)n2C)n1CCc1ccccc1,i,i,i,i,i,i
COc1ccc(-n2c(=O)c3ccccc3n(CC(=O)OCc3ccccc3)c2=O)cc1OC,i,i,i,i,i,i
O=C1c2ccccc2C(=O)N1CSc1nnnn1-c1ccccc1,i,i,37,i,i,i
SMILES,PAD4 FP inh,LYPLA2 counter,GSTO1 counter,LYPLA1 counter,PME-1 inh,Fam108B counter
O=C(NC(=S)Nc1cccc(S(=O)(=O)NC2=NCCC2)c1)c1cc(-c2ccco2)nc2ccccc12,i,i,i,i,i,i
Cc1ccccc1OCCC(=O)NNC(=O)COc1cccc(F)c1,i,nt,nt,nt,nt,nt
N#C/C(C(=O)Nc1ccc(Cl)cc1)=C(/S)Nc1ccccc1,i,i,52,i,i,i
CN1CCN(C(=O)c2cccn(Cc3c(Cl)cccc3Cl)c2=O)CC1,i,i,i,i,i,i
Cc1cccc(-c2ncc(S(=O)(=O)C(C)(C)C)c(N)n2)c1,i,i,i,i,i,i
CS(=O)(=O)N1CCC(Oc2cccc(C(=O)NCCCC3CCCC3)c2)CC1,i,i,i,i,i,i
